In the supplement of paper PMC3334620:
In all, about 33,000 sequences were measured (“E-score (-0.5 to 0.5)”: median about -0.016, highest 2% from about 0.31 on). The sample as a whole holds a higher share of the highest values than the screen did.

What follows are sequences tested against Cst6 (UniProt P40535) (assay: PBM E-score (8-mer binding enrichment) (E-score (-0.5 to 0.5)); higher = stronger / more preferred TF binding). Conditions: protein concentration: 200 nM; construct: GST-DNA-binding domain.
Summary of the method: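 Full-length yeast transcription factors or their DNA-binding domains, GST-tagged and expressed with PURExpress, were applied at about 100-200 nM to universal all-10-mer Agilent arrays. These arrays had been made double-stranded by primer extension on fresh or once-stripped slides. Detection used fluorescent anti-GST, normalisation used masliner, and E-scores for ungapped eight-base words pooled with reverse complements came from the Universal PBM Analysis Suite.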

UniProt P40535, sequence (P40535 whole entry, the tested form may be a part): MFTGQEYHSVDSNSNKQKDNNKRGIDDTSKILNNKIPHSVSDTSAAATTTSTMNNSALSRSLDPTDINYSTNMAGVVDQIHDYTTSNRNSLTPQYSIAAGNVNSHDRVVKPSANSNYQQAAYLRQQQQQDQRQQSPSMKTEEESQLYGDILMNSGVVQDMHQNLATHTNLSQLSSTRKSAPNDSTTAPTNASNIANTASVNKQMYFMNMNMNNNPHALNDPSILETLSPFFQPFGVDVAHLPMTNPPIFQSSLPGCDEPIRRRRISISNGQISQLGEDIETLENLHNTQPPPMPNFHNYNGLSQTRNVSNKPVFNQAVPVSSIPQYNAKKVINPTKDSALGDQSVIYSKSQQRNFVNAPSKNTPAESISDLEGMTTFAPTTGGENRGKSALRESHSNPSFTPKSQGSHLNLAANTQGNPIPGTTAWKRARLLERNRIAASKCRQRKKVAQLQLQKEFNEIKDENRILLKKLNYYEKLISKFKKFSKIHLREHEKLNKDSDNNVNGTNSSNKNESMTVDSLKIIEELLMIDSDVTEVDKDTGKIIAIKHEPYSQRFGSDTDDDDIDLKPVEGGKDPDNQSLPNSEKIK

Row | Sequence | PBM E-score
1 | ATTACGTG | 0.46
2 | TACCGACA | 0.075
3 | CTGACAGC | -0.148
4 | GTCATCAA | 0.385
5 | CGTGTGGA | -0.153
6 | ATTCCCGG | 0.041
7 | GCGACTAA | 0.0201
8 | ATCATTTC | 0.246
9 | CCTAATGC | -0.0866
10 | TATAGGCA | -0.112
11 | ATTAAGCG | 0.108
12 | ACGACACG | 0.0167
13 | ACCATCGA | -0.0265
14 | CAATATGA | 0.245
15 | GAATATAA | 0.111
16 | CATGACTC | 0.0297
17 | CTAATCTA | -0.0326
18 | AATCAGAA | 0.00689
19 | CTAGGATA | -0.125
20 | CCGGTGAC | 0.335
21 | ATGTATGA | 0.336
22 | TCACGGCA | 0.224
23 | CCTTACCC | -0.0626

Row | Sequence | PBM E-score
24 | ATAATTAG | 0.223
25 | AATTTATC | 0.312
26 | AAAGATCT | -0.0274
27 | ATGTGACG | 0.433
28 | CGCGTCAC | 0.418
29 | GCGGCACA | 0.176
30 | AACCACCA | 0.00505
31 | AGCGTCCT | -0.276
32 | AAGTCACT | 0.141
33 | AATGACAC | 0.273
34 | TAAATAAA | 0.289
35 | ACATCCGT | 0.0894
36 | CGTCAACA | 0.407
37 | GATACGCA | 0.0359
38 | AGTTGACC | -0.114
39 | ATTACGCC | 0.254
40 | CCGTCATC | 0.385
41 | CAATGGCC | -0.314
42 | GTATGTTA | 0.182
43 | ATGTAAAT | 0.309
44 | TAGTCACA | 0.0725
45 | TCCTCCGA | -0.395
46 | AAGTGACC | -0.131

Row | Sequence | PBM E-score
47 | GGGCTGTA | -0.256
48 | TGTCATAA | 0.323
49 | CATGTCAC | 0.36
50 | AGTCCCCC | -0.43
51 | ACGTATAC | 0.307
52 | AAATTACC | 0.199
53 | ATCATGAC | 0.446
54 | AAACGGCC | 0.084
55 | AGTTGACA | 0.191
56 | ACGGCGAG | 0.18
57 | AAGAGTGT | 0.0413
58 | GTCACATA | 0.245
59 | ACATTGCA | -0.0281
60 | GTGTAATA | 0.214
61 | AATACGGT | -0.0647
62 | CGTAATGA | 0.402
63 | CGTCACAG | 0.424
64 | TATATAAA | 0.298
65 | CATGACCG | 0.0772
66 | CCCCTTAA | -0.212
67 | ATTCGATG | 0.105
68 | CATTTATC | 0.151
69 | GCGTCAAC | 0.335

Row | Sequence | PBM E-score
70 | ATCGTCAT | 0.448
71 | CGCTGACA | 0.166
72 | GAGTCATA | 0.144
73 | TGACAAAA | 0.337
74 | AGGGCGGG | -0.0957
75 | GGTCATCA | 0.247
76 | CAATGCGA | 0.136
77 | CCGTCGGA | -0.114
78 | CGTTCTTC | 0.151
79 | AGATGACG | 0.473
80 | AGCCTGAA | -0.0532
81 | CTCGTTCA | 0.022
82 | AGGATGTG | -0.232
83 | ATTTTATA | 0.321
84 | GGAGGTAA | -0.0533
85 | ATAGCCAA | 0.0258
86 | ATTGATAC | 0.154
87 | AGAACAAA | 0.34
88 | ATTTGTTC | 0.332
89 | ACATAACA | 0.227
90 | GTCATTTA | 0.368
91 | ATCATCCC | 0.154
92 | GCCGCCGA | 0.0801

Row | Sequence | PBM E-score
93 | TCCCGTCA | 0.0641
94 | CTCGTCAA | 0.0507
95 | GTTACGGA | 0.11
96 | AGCTTTAA | 0.127
97 | AAAATTAC | 0.257
98 | AAATTAGT | 0.29
99 | ACTGATAT | 0.109
100 | AAACTCAC | 0.0463
101 | GGTAATTA | 0.215
102 | CAGCGCCC | -0.0102
103 | CTAATCAA | 0.205
104 | TAACTACA | 0.0421
105 | AACGAAAT | 0.156
106 | AAGCGTCC | -0.0893
107 | TCAGCGCA | -0.176
108 | GGCGTCTA | 0.0648
109 | AGCTTCGC | -0.134
110 | AATACGCA | 0.124
111 | AGGAACTC | -0.0807
112 | ACATGCAT | 0.0333
113 | ACGTCACT | 0.495
114 | GAAAAGAC | 0.222
115 | ATTACGGG | 0.00617

Row | Sequence | PBM E-score
116 | CTCATTGC | 0.105
117 | CACATCAA | 0.162
118 | AATACGCC | 0.104
119 | TAGTACAA | -0.00017
120 | AATATTAA | 0.334
121 | ACTGTGGG | -0.0161
122 | CATTGCCC | -0.241
123 | AATCAGCT | 0.186
124 | TTAATTAA | 0.0995
125 | CAAGACCC | -0.197
126 | GGTATGAC | 0.191
127 | ATGTTGGC | -0.0418
128 | CAGTGACA | 0.248
129 | AGTATGAG | 0.0817
130 | CTGAAACA | -0.0169
131 | CCGATCTA | -0.27
132 | CTCCTCAG | -0.231
133 | CATCACCG | 0.305
134 | CCATGGCG | 0.102
135 | ACGCCAAT | 0.223
136 | ATGATATA | 0.31
137 | CGTCACGC | 0.441
138 | ATCGCAGG | -0.199

Row | Sequence | PBM E-score
139 | ATCCGCAA | -0.0389
140 | AGATATCA | 0.198
141 | ATTATATG | 0.306
142 | AGTCATAA | 0.217
143 | GAACGTTA | -0.124
144 | AATTTCGG | 0.127
145 | GCACACTA | -0.138
146 | ATTTGTTA | 0.22
147 | ACATCTGC | -0.0513
148 | ACACGGCG | 0.394
149 | CCTCACTC | 0.0262
150 | AATGTAAA | 0.258
151 | ACGGATAC | 0.115
152 | TGCCTTAA | -0.0513
153 | GTTGGGAA | -0.0904
154 | AAGTCACG | 0.0378
155 | CAAAGCTA | 0.0247
156 | AAATAATC | 0.178
157 | ATCCAATA | 0.222
158 | GTTTAATA | 0.202
